The text below walks through data of PubChem BioAssay (NCI).

Values joined by “and” are separate entries in the source; they are usually repeats but may differ in a detail not shown here. Equal entries are not always repeated. This is part of a sample that, as a whole, favours compounds with a hit. Of some 83,000 tested, about 20% had one in any assay.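 Activity criterion: percent growth below 10, measured after cells in 96-well plates were exposed to a single compound concentration for 48 hours.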 Active and inactive are the calls of the source.

Among the test systems are T-47D breast; BT-549 breast; MDA-MB-435 melanoma; SW-620 colon; MCF7 breast; HCT-116 colon; HCC-2998 colon; KM12 colon; MDA-MB-468 breast.
Assay in all cases: NCI-60 one-dose screen, 48 h (100 = growth as untreated, 0 = no growth, -100 = all killed)
What all share (conditions): 10 µM

As to `COc1ccc(OC)c(/C=N/NC(=O)c2ccc3nc(-c4ccc(Cl)cc4)[nH]c3c2)c1`, the growth in the assay on T-47D breast is 38.2% (inactive); in the assay on BT-549 breast, 74.3% (inactive); in the assay with MDA-MB-435 melanoma, 85.7% (inactive); in the assay with SW-620 colon, 92% (inactive); in the assay with MCF7 breast, 51.9% (inactive); with HCT-116 colon, 56.9% (inactive). The figures for the growth with HCC-2998 colon, in the assay with KM12 colon and with MDA-MB-468 breast were 85.4% (inactive), 76.7% (inactive) and 69.6% (inactive), respectively.
As to `CC(=O)c1ccc(Nc2nc(SC(C)C)nc(-c3ccccc3)c2C#N)cc1`, the growth with T-47D breast is 58.7% (inactive); in the assay on BT-549 breast, 90.7% (inactive); in the assay with MDA-MB-435 melanoma, 47.4% (inactive); in the assay with SW-620 colon, 34.9% (inactive); with MCF7 breast, 26.4% (inactive); in the assay on HCT-116 colon, 8.81% (active). Also, the growth with HCC-2998 colon was 70.2% (inactive); in the assay on KM12 colon, 82.2% (inactive); with MDA-MB-468 breast it was 131% (inactive) and -1.07% (active).
Turning to `O=C(Cn1cc(CSc2nnc3oc4ccccc4n23)nn1)Nc1ccc(Br)cc1`, the growth in the assay with T-47D breast was 70.5% (inactive); in the assay on BT-549 breast, 92.1% (inactive); in the assay with MDA-MB-435 melanoma it was 98.1% (inactive); in the assay with SW-620 colon it was 108% (inactive); with MCF7 breast, 65.3% (inactive); with HCT-116 colon, 82% (inactive). Besides, the growth was 96.4% (inactive) in the assay on HCC-2998 colon, 85.7% (inactive) in the assay with KM12 colon and 80.1% (inactive) in the assay with MDA-MB-468 breast.
As for `CC1(C)CC[C@]2(C(=O)O)CC[C@]3(C)C(=CC[C@@H]4[C@@]5(C)C/C(=C/c6ccncc6)[C@H](O)C(C)(C)[C@@H]5CC[C@]43C)[C@@H]2C1`, the growth is 43.6% (inactive) in the assay on T-47D breast; 50.8% (inactive) with BT-549 breast; 54.8% (inactive) with MDA-MB-435 melanoma; 34.6% (inactive) in the assay on SW-620 colon; 24.4% (inactive) in the assay with MCF7 breast; 26% (inactive) in the assay on HCT-116 colon. The growth in the assay on HCC-2998 colon was 49.1% (inactive); in the assay with KM12 colon it was 21.1% (inactive); in the assay on MDA-MB-468 breast, 5.27% (active).
Take `CC(=O)Nc1ccc(-c2cn(-c3cccc(C(=O)Nc4cc(C(F)(F)F)cc(C(F)(F)F)c4)c3)nn2)cn1`: the growth in the assay with T-47D breast is 33.9% (inactive); in the assay with BT-549 breast, -39.6% (active); in the assay on MDA-MB-435 melanoma, -34.3% (active); in the assay with SW-620 colon it was -31.5% (active); with MCF7 breast it was -25% (active); with HCT-116 colon, 10.6% (inactive). The figures for the growth with HCC-2998 colon, in the assay on KM12 colon and in the assay on MDA-MB-468 breast were -62.1% (active), -27.6% (active) and -46.5% (active), respectively.
Turning to `C=C1CCC2C3(C)COC(c4ccccc4F)OC3CCC2(C)C1C/C=C1/C(=O)OCC1O` (stereo unspecified), the growth in the assay with T-47D breast is -50.4% (active); with BT-549 breast it was -82.1% (active); in the assay with MDA-MB-435 melanoma, 4.59% (active); with SW-620 colon, -68.5% (active); with MCF7 breast, -26.5% (active); in the assay with HCT-116 colon it was -67.8% (active). For the same compound, the values for the growth with HCC-2998 colon, in the assay with KM12 colon and with MDA-MB-468 breast were -73.5% (active), -82.3% (active) and -22.6% (active), respectively.
On to `COc1ccc(CN2[C@@H](C(=O)NCc3ccc(C(=O)NO)cc3)Cc3c([nH]c4ccccc34)[C@@H]2C2CC2)cc1`, for which the growth in the assay on T-47D breast was 3.04% (active); with BT-549 breast, 43.3% (inactive); in the assay on MDA-MB-435 melanoma it was -42.1% (active); in the assay with SW-620 colon, -21.5% (active); in the assay with MCF7 breast it was 14.1% (inactive); in the assay on HCT-116 colon it was 12.9% (inactive). Also, the growth in the assay with HCC-2998 colon is 25.1% (inactive); in the assay with KM12 colon, 20.3% (inactive); with MDA-MB-468 breast, -3.5% (active).
Turning to `O=C(c1ccc(O)cc1)C1[C@H](c2ccccc2Br)[C@@H](c2ccccc2)NC12C(=O)Nc1ccc(Cl)cc12` (stereo partly specified), the growth with T-47D breast is 18.2% (inactive); with BT-549 breast, 15.7% (inactive); in the assay with MDA-MB-435 melanoma, -16.4% (active); with SW-620 colon, -0.351% (active); with MCF7 breast it was -17.2% (active); in the assay on HCT-116 colon it was 18.4% (inactive). Further, the growth in the assay with HCC-2998 colon is -73.2% (active); in the assay on KM12 colon, -20.7% (active); in the assay on MDA-MB-468 breast, -47.1% (active).
For the compound `COC1CC(Cn2cc(COc3ccc4ccc(=O)oc4c3)nn2)C(OCc2ccccc2)C(OCc2ccccc2)C1OCc1ccccc1` (stereo unspecified), the growth was 103% (inactive) with T-47D breast; 122% (inactive) with BT-549 breast; 103% (inactive) with MDA-MB-435 melanoma; 97.1% (inactive) with SW-620 colon; 84.8% (inactive) in the assay with MCF7 breast; 76.6% (inactive) with HCT-116 colon. For the same compound, the growth with HCC-2998 colon was 121% (inactive); with KM12 colon, 109% (inactive); with MDA-MB-468 breast, 93.4% (inactive).
In the case of `CN1CCN(c2ccc(C(=O)/C=C/c3cc(Br)ccc3F)cc2)CC1`, the growth in the assay on T-47D breast is 59.8% (inactive); with BT-549 breast, 59.3% (inactive); in the assay with MDA-MB-435 melanoma, 1.57% (active); in the assay with SW-620 colon it was -25.7% (active); in the assay with MCF7 breast it was 2.37% (active); in the assay on HCT-116 colon, 1.2% (active). In addition, the growth was -63.2% (active) in the assay with HCC-2998 colon, 8.8% (active) in the assay on KM12 colon and -13.3% (active) in the assay with MDA-MB-468 breast.
As for `O=C1NC(=NC2CCCCCC2)N/C1=C\c1ccc2ncoc2c1`, the growth in the assay with T-47D breast is 18.9% (inactive); with BT-549 breast, 9.37% (active); with MDA-MB-435 melanoma, 37.8% (inactive); in the assay with SW-620 colon, 11.3% (inactive); in the assay with MCF7 breast it was 13% (inactive); in the assay on HCT-116 colon, 23.5% (inactive). Also, the figures for the growth in the assay with HCC-2998 colon, with KM12 colon and in the assay on MDA-MB-468 breast were 68.8% (inactive), 30% (inactive) and -3.48% (active), respectively.
Take `O=C(N/N=C/c1ccc(-c2cccc([N+](=O)[O-])c2)o1)c1[nH]c2ccc(Br)cc2c1-c1ccccc1`: the growth was 75.9% (inactive) with T-47D breast; 30.5% (inactive) in the assay on BT-549 breast; 16.6% (inactive) in the assay on MDA-MB-435 melanoma; 15.5% (inactive) in the assay on SW-620 colon; 1.16% (active) with MCF7 breast; -53.2% (active) in the assay with HCT-116 colon. For the same compound, the growth is 15% (inactive) with HCC-2998 colon, 7.57% (active) in the assay on KM12 colon and -3.87% (active) in the assay with MDA-MB-468 breast.
For the compound `Cc1ccn2c(C(=O)c3ccccc3)cc(-c3cc(-c4ccc(N(C)C)cc4)c(C#N)c(N)n3)c2c1`, the growth with T-47D breast was 63.6% (inactive); in the assay with BT-549 breast, 58.1% (inactive); with MDA-MB-435 melanoma, 78.8% (inactive); in the assay with SW-620 colon, 69.7% (inactive); with MCF7 breast, 54.3% (inactive); in the assay on HCT-116 colon, 63.4% (inactive). For the same compound, the growth in the assay on HCC-2998 colon is 92% (inactive); with KM12 colon it was 74% (inactive); in the assay with MDA-MB-468 breast, 50.7% (inactive).
Consider `O=c1c2ccccc2nc(COc2ccccc2)n1/N=C/c1ccc(F)cc1`, for which the growth was 57.4% (inactive) in the assay on T-47D breast; 94.7% (inactive) in the assay on BT-549 breast; 86.2% (inactive) with MDA-MB-435 melanoma; 93.2% (inactive) in the assay on SW-620 colon; 80.4% (inactive) with MCF7 breast; 75.3% (inactive) with HCT-116 colon. For the same compound, the growth with HCC-2998 colon is 104% (inactive); in the assay with KM12 colon it was 93.5% (inactive); in the assay with MDA-MB-468 breast it was 78% (inactive).
